About 83,000 compounds went through this panel and 20% of them were active in at least one assay; those are over-represented in the sample as a whole.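 Method: cells in 96-well plates; compound added at one concentration; 48 h incubation; percent growth measured; values under 10 scored active.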 Unmarked numbers belong to inactive results. Calls of active or inactive are those of the source.
What was measured:
Assay in all cases: NCI-60 one-dose screen, 48 h (100 = growth as untreated, 0 = no growth, -100 = all killed)
Settings in all cases: 10 µM unless noted
RPMI-8226 leukemia = test system: RPMI-8226 leukemia
OVCAR-8 ovarian = test system: OVCAR-8 ovarian
OVCAR-5 ovarian = test system: OVCAR-5 ovarian
IGROV1 ovarian = test system: IGROV1 ovarian
OVCAR-3 ovarian = test system: OVCAR-3 ovarian
HS 578T breast = test system: HS 578T breast
NCI/ADR-RES ovarian = test system: NCI/ADR-RES ovarian
T-47D breast = test system: T-47D breast
OVCAR-4 ovarian = test system: OVCAR-4 ovarian
SK-OV-3 ovarian = test system: SK-OV-3 ovarian

Row | Compound | growth (RPMI-8226 leukemia) | growth (OVCAR-8 ovarian) | growth (OVCAR-5 ovarian) | growth (IGROV1 ovarian) | growth (OVCAR-3 ovarian) | growth (HS 578T breast) | growth (NCI/ADR-RES ovarian) | growth (T-47D breast) | growth (OVCAR-4 ovarian) | growth (SK-OV-3 ovarian)
1 | CNCCNc1nc2ccccc2c2c(=O)c3cccc(C)c3sc12 | -30.5% (active) | 37.4% | 55.3% | 18.1% | 47.7% | 61.6% | 44.6% | 49.3% | – | –
2 | O=C(Nc1ccc(Cl)cc1F)c1cc(Br)ccc1O | -13.5% (active) | 9.53% (active) | – | 19.5% | 9.61% (active) | 1.54% (active) | 7.03% (active) | -14% (active) | 14.4% | -0.537% (active)
3 | CCOC(=O)C1=C(C)N=c2s/c(=C\c3cc(Cl)ccc3O)c(=O)n2C1c1ccc(OC)cc1 (centres undefined) | 78.6% | 90.4% | – | 87.6% | 95.5% | 117% | 85.6% | 82% | 94.7% | 104%
4 | CN(CCc1ccccc1)C(=S)N(C(=O)c1ccc([N+](=O)[O-])cc1)c1ccc(Cl)cc1 | -15.8% (active) | 99.3% | – | 105% | 83.5% | 95.2% | 98.4% | 68% | 86.3% | 102%
5 | O=C(/C=C/c1ccc(C(F)(F)F)cc1)c1ccc(Nc2nc(NCCO)nc(Nc3ccc(Cl)cc3)n2)cc1 | 6.67% (active) | 52.6% | 97.3% | 83.5% | 27.1% | 72.4% | 78.7% | 24.2% | – | –
6 | O=C1/C(=C/c2ccc(O)cc2)COc2ccc(O)cc21 | 8.89% (active) | 108% | 104% | – | 108% | 98.5% | 98.7% | 103% | – | –
7 | Cc1ccc(Cc2cnc(NC(=O)CN3C(=O)/C(=C\c4ccccc4)SC3=S)s2)cc1 | 105% | 102% | – | – | 112% | 102% | 107% | 98.8% | 99% | 104%
8 | COC(=O)c1c2c(c(C)[n+]([O-])c1C)C(=O)C(NCc1ccc(Br)cc1)=CC2=O | 47.6% | 4.52% (active) | – | 5.51% (active) | -21.5% (active) | 82.4% | -3.23% (active) | 20.5% | -27% (active) | –
9 | NC(=O)CSc1nc(-c2ccc(F)cc2)cc(-c2ccco2)n1 | 98.5% | 98.1% | – | – | 111% | 115% | 105% | 64.1% | 100% | 102%
10 | CC(C)[C@H](NC(=O)Cn1cc(C(=O)O)nn1)C(=O)O | 105% | 98.1% | – | 111% | 108% | 112% | 106% | 106% | 104% | 106%
11 | NC1C(N)C(N)C1N (centres undefined) | 93.3% | 100% | – | 99.6% | 111% | 112% | 99.6% | 102% | 105% | 92.5%
12 | O=C(c1nc2ccccc2[nH]1)C1C(c2cccc([N+](=O)[O-])c2)C2CC3CCCCC3N2[C@@]12C(=O)Nc1cc(Cl)ccc12 (some centres undefined) | 7.96% (active) | 45.1% | – | 10.3% | 45.5% | 33.6% | 39.7% | 38.4% | 27.5% | –
13 | Nc1n[nH]c2ccc([C@@H]3Nc4ccc5[nH]ncc5c4[C@H]4[C@H]5CCC(C5)[C@H]43)cc12 | 17.4% | 24.3% | – | 24.2% | -10.1% (active) | 5.8% (active) | 5.44% (active) | 73.6% | 47.6% | 50.6%
14 | O=c1c2cc(F)ccc2sc2c(Nc3ccncc3)nc3ccccc3c12 | -31.4% (active) | -18% (active) | -2.06% (active) | 70.7% | 36.5% | 75.3% | -9.24% (active) | -3.72% (active) | – | –
15 | CCN1C(=O)N(CC)C2Nn3c(s/c(=C\c4ccccc4F)c3=O)=NC21 (centres undefined) | 54.1% | 44% | – | 61.1% | 28.5% | 56.9% | 7.68% (active) | 72.8% | 84.9% | 44.8%
16 | O=C(Nc1ccc(Br)cc1F)c1cc(I)ccc1O | -8.84% (active) | 9.66% (active) | – | 16.6% | 4.89% (active) | 7.43% (active) | 4.84% (active) | -14% (active) | 15.4% | -10.4% (active)

Row | Compound | growth (RPMI-8226 leukemia) | growth (OVCAR-8 ovarian) | growth (OVCAR-5 ovarian) | growth (IGROV1 ovarian) | growth (OVCAR-3 ovarian) | growth (HS 578T breast) | growth (NCI/ADR-RES ovarian) | growth (T-47D breast) | growth (OVCAR-4 ovarian) | growth (SK-OV-3 ovarian)
17 | O=C1Nc2ccccc2/C1=C/c1ccc[nH]1 | 97.6% | 92.8% | 78.7% | 49.7% | 81.7% | 86.6% | 99.9% | -24.3% (active) | – | –
18 | O=C(c1nc2ccccc2[nH]1)C1[C@@H](c2cccc(O)c2)C2CC3CCCCC3N2[C@@]12C(=O)Nc1cc(Cl)ccc12 (some centres undefined) | 4.43% (active) | 52.5% | 69.3% | 38.8% | 42.5% | 57.1% | 85.2% | 34.3% | – | –
19 | O=C(/C=C/c1ccccn1)c1ccc(OCc2nnc(-c3ccc(Cl)cc3)o2)cc1 | – | 20.8% | 89.6% | -22.6% (active) | 18.6% | 65.7% | 42.5% | -13.7% (active) | 31% | 26.8%
20 | CC[C@@H](C)[C@H](NC(=O)Cn1cc(CNC(=O)[C@@H](NC(=O)OCc2ccccc2)C(C)C)nn1)C(=O)O | 106% | 96.2% | – | – | 119% | 104% | 105% | 116% | – | 109%
21 | O=C(NC1CCN(Cc2ccccc2)CC1)c1cc2nc(-c3ccc(Cl)s3)cc(C(F)(F)F)n2n1 | -18.4% (active) | – | – | 118% | 89.9% | 87.3% | 94.4% | 97.1% | – | 92.6%
22 | Cc1cc(OC(=O)c2ccc([N+](=O)[O-])cc2)nc2[nH]c(=O)sc12 | – | 102% | 105% | 96.9% | 108% | 95.7% | 104% | 99.7% | 98.7% | 115%
23 | Cc1cc2c(c(C)c1Cl)C(=O)/C(=C/c1ccco1)O2 | 87% | 102% | – | 59.2% | 104% | 98.8% | 104% | 47.5% | 63.3% | –
24 | COC(=O)C1=C(C)NC(C)=C(C(=O)OC)C(N2C(=O)CCC2=O)C1 (centres undefined) | – | 88.7% | 114% | 99.3% | 99.6% | 107% | 95.9% | 93.9% | 79.4% | 104%
25 | CCOC(=O)c1sc(-c2ccc(OS(=O)(=O)c3ccc(Br)s3)c(C=O)c2)nc1C | – | 3.64% (active) | 61.2% | 3.38% (active) | -1.81% (active) | 27.6% | -8.08% (active) | 30.8% | 7.2% (active) | 97.2%
26 | COc1ccc(C2=C(c3cccc(OC)c3)C(=O)c3ccc(C)nc3C2=O)cc1 | 47.2% | 42.3% | – | 43% | 7.59% (active) | 52.5% | 17.1% | -41.4% (active) | -95.8% (active) | –
27 | Clc1ccc(-c2nnc(COc3ccc(C4=NNC(c5ccco5)C4)cc3)o2)cc1 (centres undefined) | – | 96.6% | 95% | 85.4% | 91.3% | 95.7% | 72.6% | 25.7% | 77% | 98.2%
28 | COC(=O)/C(CCC=C(C)C)=C1\[C@@H](OC(C)=O)C[C@@]2(C)[C@H]1C[C@@H](O)[C@H]1[C@@]3(C)CC[C@H](NCc4ccccc4)[C@@H](C)[C@@H]3CC[C@@]12C | 16.9% | 76.1% | – | 70.3% | 69.6% | 67.3% | 64.6% | 62.3% | 61.2% | –
29 | O=C(CSc1nc2ccccc2c(=O)n1-c1ccccc1)Nc1ccc(C(=O)/C=C/c2ccc(Cl)cc2)cc1 | 91.5% | 103% | – | 97.3% | 104% | 106% | 106% | 107% | 105% | –
30 | NS(=O)(=O)c1ccc(CCN=C=S)cc1 | – | 30.1% | 85.5% | 25.6% | -18.6% (active) | 39.7% | 83.6% | – | 42.8% | 122%
31 | CC(=Nc1ccccc1)C1=C(O)C(Cc2ccc(F)cc2)NC1=O (centres undefined) | – | 33.3% | 44.9% | 36.7% | -36.9% (active) | 32.1% | 10.6% | 27.7% | 45.5% | 11.7%

Source: PubChem BioAssay (NCI)
